# Test results: article PMC3795721, “Screening for Protein-DNA Interactions by Automatable DNA-Protein Interaction ELISA”
# Target: AT4G31550 (Arabidopsis thaliana, UniProt Q9SV15 228-325)
# Assay: DPI-ELISA; DPI-ELISA, streptavidin 384-well plate, 1-2 pmol biotinylated dsDNA per well, crude native E. coli extract, anti-His detection; buffer as in Brand et al. [46],; high values mean tight binding
# Conditions: tags: C-terminal His (pET-DEST42); label: 5' biotin on forward strand; dsDNA, one strand shown
# Chain of AT4G31550 (Q9SV15 228-325): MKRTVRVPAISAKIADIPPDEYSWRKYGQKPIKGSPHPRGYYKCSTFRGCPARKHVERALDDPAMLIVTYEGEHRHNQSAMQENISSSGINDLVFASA
row,Sequence,binding signal
1,AAAAAAGGGTATACTCGCAGCCCCTAAAAA,0.51 ± 0.0849 absorbance
2,AAAAAAGGTAGTCACATTACGAGGGTAAAA,0.555 ± 0.0354 absorbance
3,AAAAAAATTACGCGGGATCGCCAAAA,0.6 ± 0.0566 absorbance
4,AAAAAACTGTGTCCCCGTCCCATCTCAAAA,0.525 ± 0.12 absorbance
5,AAAAAATTGCACCTGATACTAGGGTTAAAA,0.655 ± 0.148 absorbance
6,AAAAAAGGACGTCTTCGGTATGAGTGAAAA,0.815 ± 0.163 absorbance
7,AAAAAAACCCGTGCCTGCCTATTGCAAAAA,0.395 ± 0.0495 absorbance
8,AAAAAACCGCTTACATTGCGTTGTCGAAAA,0.605 ± 0.0495 absorbance
9,AAAAAAGTCTAAGGACTTATAGCTGTAAAA,1.65 ± 0.608 absorbance
10,AAAAAAGTCTGCGTCCTACCCCATTCAAAA,1.04 ± 0.184 absorbance
11,AAAAAATGGCTCGGGTTCCAAGGTTGAAAA,0.645 ± 0.0919 absorbance
12,AAAAAATGCCATTGTACCTGTGTTCGAAAA,0.395 ± 0.0354 absorbance
13,AAAAAAGGGTTTGTCGGGAATTGCCGAAAA,0.58 ± 0.0849 absorbance
14,AAAAAAGGGTCGCTGTGAGCTCATGAAAAA,0.575 ± 0.12 absorbance
15,AAAAAACTTCCCTCCTTGTCCTCCCCAAAA,0.66 ± 0.113 absorbance
16,AAAAAATATCTGATCCAATTTAGGTCAAAA,1.5 ± 0.0212 absorbance
17,AAAAAATATGGCACTCGCCGCACATCAAAA,0.755 ± 0.191 absorbance
18,AAAAAATTAGTCCTGATTCAATCTTCAAAA,0.755 ± 0.106 absorbance
19,AAAAAAGCTAGTGCTGCCACCAACGTAAAA,0.535 ± 0.12 absorbance

row,Sequence,binding signal
1,AAAAAATGCTATCCGTGTCTATGCCAAAAA,0.54 ± 0.0707 absorbance
2,AAAAAACCGTCTTATCTCTCGTCCCTAAAA,0.565 ± 0.12 absorbance
3,AAAAAAATCCATATTATTGCTACCCGAAAA,0.595 ± 0.0636 absorbance
4,AAAAAATATGTAGCTGCCGTTACGCTAAAA,0.54 ± 0.212 absorbance
5,AAAAAAACTCTAGGTCAATATTATTCAAAA,3.11 ± 0.636 absorbance
6,AAAAAATACTGGCTGTCTCGTTCACAAAAA,0.615 ± 0.0778 absorbance
7,AAAAAAGGCCGTTGGACCTCGGTCTAAAAA,0.66 ± 0.0707 absorbance
8,AAAAAAAGTAGTTACTGCGAAAGTCTAAAA,0.675 ± 0.0778 absorbance
9,AAAAAAAAGCTTCGGAGTCTTGAGAAAAAA,0.685 ± 0.0354 absorbance
10,AAAAAACTCGACATAGAATGCGGAAAAAAA,0.655 ± 0.106 absorbance
11,AAAAAATGAATCAATTTTTGGGCTTTAAAA,0.52 ± 0.113 absorbance
12,AAAAAAGGTTTAGCCCATGCCTGTGCAAAA,0.645 ± 0.12 absorbance
13,AAAAAAAAATCGAATTTGGACTTCCGAAAA,0.775 ± 0.0354 absorbance
14,AAAAAAGGTTGGTACGTCGAGTTCTTAAAA,0.565 ± 0.163 absorbance
15,AAAAAATTCTTACTTTTGTCTTTACTAAAA,0.79 ± 0.156 absorbance
16,AAAAAAATATTTGAGCTAGGTTATCAAAAA,0.57 ± 0.113 absorbance
17,AAAAAACACAGCATTAGGCTATCGGTAAAA,0.655 ± 0.134 absorbance
18,AAAAAAAGTTTGACCTTGGCGTTCGTAAAA,3.5 ± 0.148 absorbance
19,AAAAAACCGATCATCACATATCACTGAAAA,0.58 ± 0.141 absorbance
